# According to the supplement of paper PMC10037445:
# ± gives the standard deviation of the averaged measurements. Over roughly 2,900 compounds, “NF-kB SEAP reporter activity, fold change vs agonist alone” has its median near 0.99; the highest 2% begin near 2.6. The list comes from a sample in which the highest values are over-represented; it also holds similar structures and randomly drawn compounds.
# Tests used:
# RAW-Dual [1] = experiment: NF-kB SEAP reporter activity, fold change vs agonist alone; cytotoxicity flag (confluency mask): not cytotoxic; higher = enhanced NF-kB activity
# Summary of the method: (§1)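 RAW-Dual macrophages (50,000 cells/well in DMEM, 384-well plates) received 50 nL of library stock by pin tool, then a PRR agonist 1 h later, and were kept at 37 °C, 5% CO2. After 20 hours, supernatant was read for IRF by QuantiLuc luminescence and for NF-κB by QuantiBlue absorbance at 620 nm. Reporter activity is fold change over agonist-alone wells. Cytotoxic wells had IncuCyte confluency below 70% of agonist controls in both mask sets.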
# RAW-Dual [2] = experiment: NF-kB SEAP reporter activity, fold change vs agonist alone; higher = enhanced NF-kB activity
# Summary of the method: as §1
# RAW-Dual [3] = experiment: NF-kB SEAP reporter activity, fold change vs agonist alone; cytotoxicity flag (confluency mask): cytotoxic (confluency <70% of control); higher = enhanced NF-kB activity
# Summary of the method: as §1
# [4] = agonist: ODN 1826 (TLR9) 0.5 ug/mL
# [5] = agonist: Pam2CSK4 (TLR2/6) 0.1 ug/mL
# [6] = agonist: Pam3CSK4 (TLR2/1) 0.1 ug/mL
# [7] = library stock concentration (final ~1000-fold dilution): 10 mM, cytotoxicity flag (confluency mask): not cytotoxic, agonist: Imiquimod (TLR7) […]
# [8] = library stock concentration (final ~1000-fold dilution): 10 mM, cytotoxicity flag (confluency mask): not cytotoxic, agonist: MPLA (TLR4) […]
# [9] = library stock concentration (final ~1000-fold dilution): 10 mM, cytotoxicity flag (confluency mask): cytotoxic (confluency <70% of control), agonist: Imiquimod (TLR7) […]
# [10] = library stock concentration (final ~1000-fold dilution): 10 mM, cytotoxicity flag (confluency mask): cytotoxic (confluency <70% of control), agonist: MPLA (TLR4) […]
smiles,measurement,setting,value
Cl.NCCCCC(N)C(=O)O (stereo unspecified) (library stock concentration (final ~1000-fold dilution): 10 mM water),NF-kB SEAP reporter activity,RAW-Dual [1]; agonist: LPS (TLR4) 0.1 ug/mL,1.04
same,NF-kB SEAP reporter activity,RAW-Dual [1]; [4],1.11
same,NF-kB SEAP reporter activity,RAW-Dual [1]; [5],1.21
same,NF-kB SEAP reporter activity,RAW-Dual [1]; [6],1.17
CCOC(=O)C(CCc1ccccc1)NC(C)C(=O)N1CCCC1C(=O)O.O=C(O)/C=C\C(=O)O (stereo unspecified) (library stock concentration (final ~1000-fold dilution): 10 mM),NF-kB SEAP reporter activity,RAW-Dual [1]; agonist: LPS (TLR4) 0.1 ug/mL,1.08
same,NF-kB SEAP reporter activity,RAW-Dual [1]; [4],1.04
same,NF-kB SEAP reporter activity,RAW-Dual [1]; [5],1.03
same,NF-kB SEAP reporter activity,RAW-Dual [1]; [6],1.02
CCOC(=O)C(CCc1ccccc1)NC(C)C(=O)N1CCCC1C(=O)O.O=C(O)/C=C\C(=O)O (stereo unspecified),NF-kB SEAP reporter activity,RAW-Dual [2]; [7],0.942
same,NF-kB SEAP reporter activity,RAW-Dual [2]; [8],1.06
CC12CCC(O)CC1=CCC1C2CCC2(C)C(C(O)CC(O)(C(F)(F)F)C(F)(F)F)CCC12 (stereo unspecified),NF-kB SEAP reporter activity,RAW-Dual [2]; [7],0.815
same,NF-kB SEAP reporter activity,RAW-Dual [2]; [8],0.786
CC12CCC(O)CC1=CCC1C2CCC2(C)C(C(O)CC(O)(C(F)(F)F)C(F)(F)F)CCC12 (stereo unspecified) (library stock concentration (final ~1000-fold dilution): 10 mM),NF-kB SEAP reporter activity,RAW-Dual [1]; agonist: LPS (TLR4) 0.1 ug/mL,0.54
same,NF-kB SEAP reporter activity,RAW-Dual [1]; [4],0.663
same,NF-kB SEAP reporter activity,RAW-Dual [1]; [5],0.739
same,NF-kB SEAP reporter activity,RAW-Dual [1]; [6],0.489
O=C(Nc1ccc2[nH]nc(-c3ccc4[nH]ccc4c3)c2c1)c1c(Cl)cccc1Cl (library stock concentration (final ~1000-fold dilution): 10 mM),NF-kB SEAP reporter activity,RAW-Dual [3]; agonist: LPS (TLR4) 0.1 ug/mL,0.946
same,NF-kB SEAP reporter activity,RAW-Dual [3]; [4],0.844
same,NF-kB SEAP reporter activity,RAW-Dual [3]; [5],0.0858
same,NF-kB SEAP reporter activity,RAW-Dual [3]; [6],0.202
O=C(Nc1ccc2[nH]nc(-c3ccc4[nH]ccc4c3)c2c1)c1c(Cl)cccc1Cl,NF-kB SEAP reporter activity,RAW-Dual [2]; [9],0.55
same,NF-kB SEAP reporter activity,RAW-Dual [2]; [10],0.704
C=CC(=O)N1CCC(Oc2nc(Nc3ccc(N4CCC(N5CCN(C)CC5)CC4)cc3)c(C(N)=O)nc2CC)C1 (stereo unspecified) (library stock concentration (final ~1000-fold dilution): 10 mM),NF-kB SEAP reporter activity,RAW-Dual [3]; agonist: LPS (TLR4) 0.1 ug/mL,1.06
same,NF-kB SEAP reporter activity,RAW-Dual [3]; [4],0.194
same,NF-kB SEAP reporter activity,RAW-Dual [3]; [5],0.507
same,NF-kB SEAP reporter activity,RAW-Dual [3]; [6],0.542
C=CC(=O)N1CCC(Oc2nc(Nc3ccc(N4CCC(N5CCN(C)CC5)CC4)cc3)c(C(N)=O)nc2CC)C1 (stereo unspecified),NF-kB SEAP reporter activity,RAW-Dual [2]; [9],0.967
same,NF-kB SEAP reporter activity,RAW-Dual [2]; [10],1.62
CC1OC(OC2C(=O)c3c(O)cc(O)cc3OC2c2ccc(O)cc2)C(O)C(O)C1O (stereo unspecified) (library stock concentration (final ~1000-fold dilution): 10 mM),NF-kB SEAP reporter activity,RAW-Dual [1]; agonist: LPS (TLR4) 0.1 ug/mL,1.09 ± 0.015
same,NF-kB SEAP reporter activity,RAW-Dual [1]; [4],0.9919 ± 0.0043
same,NF-kB SEAP reporter activity,RAW-Dual [1]; [5],1.06 ± 0.064
same,NF-kB SEAP reporter activity,RAW-Dual [1]; [6],1.39 ± 0.41
CC1OC(OC2C(=O)c3c(O)cc(O)cc3OC2c2ccc(O)cc2)C(O)C(O)C1O (stereo unspecified),NF-kB SEAP reporter activity,RAW-Dual [2]; [7],1.03 ± 0.025
same,NF-kB SEAP reporter activity,RAW-Dual [2]; [8],1.04 ± 0.041
O=C1NC(=O)C(c2cnc3ccccn23)=C1c1cn2c3c(cc(F)cc13)CN(C(=O)N1CCCCC1)CC2 (library stock concentration (final ~1000-fold dilution): 10 mM),NF-kB SEAP reporter activity,RAW-Dual [1]; agonist: LPS (TLR4) 0.1 ug/mL,3.19
same,NF-kB SEAP reporter activity,RAW-Dual [1]; [4],2.72
same,NF-kB SEAP reporter activity,RAW-Dual [1]; [5],1.42
same,NF-kB SEAP reporter activity,RAW-Dual [1]; [6],1.84
O=C1NC(=O)C(c2cnc3ccccn23)=C1c1cn2c3c(cc(F)cc13)CN(C(=O)N1CCCCC1)CC2,NF-kB SEAP reporter activity,RAW-Dual [2]; [7],2.62
same,NF-kB SEAP reporter activity,RAW-Dual [2]; [8],2.43
CC(C(=O)Nc1ccc(Cl)cc1)C1CCC(c2ccnc3ccc(F)cc23)CC1 (stereo unspecified) (library stock concentration (final ~1000-fold dilution): 10 mM),NF-kB SEAP reporter activity,RAW-Dual [1]; agonist: LPS (TLR4) 0.1 ug/mL,0.974
same,NF-kB SEAP reporter activity,RAW-Dual [1]; [4],1.05
same,NF-kB SEAP reporter activity,RAW-Dual [1]; [5],0.52
same,NF-kB SEAP reporter activity,RAW-Dual [1]; [6],0.738
CC(C(=O)Nc1ccc(Cl)cc1)C1CCC(c2ccnc3ccc(F)cc23)CC1 (stereo unspecified),NF-kB SEAP reporter activity,RAW-Dual [2]; [7],1.51
same,NF-kB SEAP reporter activity,RAW-Dual [2]; [8],1.55
COc1ccc(CNCc2cccc3ccccc23)cc1.Cl (library stock concentration (final ~1000-fold dilution): 10 mM),NF-kB SEAP reporter activity,RAW-Dual [1]; agonist: LPS (TLR4) 0.1 ug/mL,1.45
same,NF-kB SEAP reporter activity,RAW-Dual [1]; [4],0.82
same,NF-kB SEAP reporter activity,RAW-Dual [1]; [5],1.04
same,NF-kB SEAP reporter activity,RAW-Dual [1]; [6],1.06
COc1ccc(CNCc2cccc3ccccc23)cc1.Cl,NF-kB SEAP reporter activity,RAW-Dual [2]; [7],1.34
same,NF-kB SEAP reporter activity,RAW-Dual [2]; [8],1.44
COC1CC2CCC(C)C(O)(O2)C(=O)C(=O)N2CCCCC2C(=O)OC(C(C)CC2CCC(OCCO)C(OC)C2)CC(=O)C(C)C=C(C)C(O)C(OC)C(=O)C(C)CC(C)C=CC=CC=C1C (stereo unspecified),NF-kB SEAP reporter activity,RAW-Dual [2]; [7],1.77
same,NF-kB SEAP reporter activity,RAW-Dual [2]; [8],1.92
COC1CC2CCC(C)C(O)(O2)C(=O)C(=O)N2CCCCC2C(=O)OC(C(C)CC2CCC(OCCO)C(OC)C2)CC(=O)C(C)C=C(C)C(O)C(OC)C(=O)C(C)CC(C)C=CC=CC=C1C (stereo unspecified) (library stock concentration (final ~1000-fold dilution): 10 mM),NF-kB SEAP reporter activity,RAW-Dual [1]; agonist: LPS (TLR4) 0.1 ug/mL,1.83
same,NF-kB SEAP reporter activity,RAW-Dual [1]; [4],1.7
same,NF-kB SEAP reporter activity,RAW-Dual [1]; [5],0.629
same,NF-kB SEAP reporter activity,RAW-Dual [1]; [6],0.915
COC1CC2CCC(C)C(O)(O2)C(=O)C(=O)N2CCCCC2C(=O)OC(C(C)CC2CCC(O)C(OC)C2)CC(=O)C(C)C=C(C)C(O)C(OC)C(=O)C(C)CC(C)C=CC=CC=C1C (stereo unspecified),NF-kB SEAP reporter activity,RAW-Dual [2]; [7],1.44
same,NF-kB SEAP reporter activity,RAW-Dual [2]; [8],1.5
same,NF-kB SEAP reporter activity,"RAW-Dual [2]; library stock concentration (final ~1000-fold dilution): .1 mM, cytotoxicity flag (confluency mask): not cytotoxic, agonist: Imiquimod (TLR7) […]",1.35
same,NF-kB SEAP reporter activity,"RAW-Dual [2]; library stock concentration (final ~1000-fold dilution): .1 mM, cytotoxicity flag (confluency mask): not cytotoxic, agonist: MPLA (TLR4) […]",1.19
COC1CC2CCC(C)C(O)(O2)C(=O)C(=O)N2CCCCC2C(=O)OC(C(C)CC2CCC(O)C(OC)C2)CC(=O)C(C)C=C(C)C(O)C(OC)C(=O)C(C)CC(C)C=CC=CC=C1C (stereo unspecified) (library stock concentration (final ~1000-fold dilution): .1 mM),NF-kB SEAP reporter activity,RAW-Dual [1]; agonist: LPS (TLR4) 0.1 ug/mL,1.2
same,NF-kB SEAP reporter activity,RAW-Dual [1]; [4],1.31
same,NF-kB SEAP reporter activity,RAW-Dual [1]; [5],1.53
same,NF-kB SEAP reporter activity,RAW-Dual [1]; [6],1.44
COC1CC2CCC(C)C(O)(O2)C(=O)C(=O)N2CCCCC2C(=O)OC(C(C)CC2CCC(O)C(OC)C2)CC(=O)C(C)C=C(C)C(O)C(OC)C(=O)C(C)CC(C)C=CC=CC=C1C (stereo unspecified) (library stock concentration (final ~1000-fold dilution): 10 mM),NF-kB SEAP reporter activity,RAW-Dual [1]; agonist: LPS (TLR4) 0.1 ug/mL,1.57
same,NF-kB SEAP reporter activity,RAW-Dual [1]; [4],1.11
same,NF-kB SEAP reporter activity,RAW-Dual [1]; [5],0.536
same,NF-kB SEAP reporter activity,RAW-Dual [1]; [6],0.77
COC1CC2CCC(C)C(O)(O2)C(=O)C(=O)N2CCCCC2C(=O)OC(C(C)CC2CCC(OC(=O)C(C)(CO)CO)C(OC)C2)CC(=O)C(C)C=C(C)C(O)C(OC)C(=O)C(C)CC(C)C=CC=CC=C1C (stereo unspecified),NF-kB SEAP reporter activity,RAW-Dual [2]; [7],2.36
same,NF-kB SEAP reporter activity,RAW-Dual [2]; [8],2.41
COC1CC2CCC(C)C(O)(O2)C(=O)C(=O)N2CCCCC2C(=O)OC(C(C)CC2CCC(OC(=O)C(C)(CO)CO)C(OC)C2)CC(=O)C(C)C=C(C)C(O)C(OC)C(=O)C(C)CC(C)C=CC=CC=C1C (stereo unspecified) (library stock concentration (final ~1000-fold dilution): 10 mM),NF-kB SEAP reporter activity,RAW-Dual [1]; agonist: LPS (TLR4) 0.1 ug/mL,3.85
same,NF-kB SEAP reporter activity,RAW-Dual [1]; [4],3.11
same,NF-kB SEAP reporter activity,RAW-Dual [1]; [5],1.33
same,NF-kB SEAP reporter activity,RAW-Dual [1]; [6],2.09
